Data on 63 compounds can be found in PubChem BioAssay AID2796 (The Scripps Research Institute Molecular Screening Center, 2010).

About 8,000 (2.5%) of roughly 320,000 compounds were called active. What follows is part of a selection rich in actives, with near analogues and random picks from the rest. Unmarked numbers belong to inactive results. Cut-off read from the data, not from the text of the source: active = activation above about 47%; inactive = the rest.

For this experiment, the target named is Aryl hydrocarbon receptor (Homo sapiens) (UniProt P35869). In words: AHR activators, primary screen, cell-based, luminescence, luciferase reporter, human (AID 2796).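 Note: 0% = vehicle wells and 100% = reference agonist.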 The conditions noted are these: AHR-responsive luciferase reporter cells, at 5 µM, active compounds read high. In general terms: In a reporter assay the amount or activity of a reporter protein is the signal.
Sequence of Aryl hydrocarbon receptor (Homo sapiens) (P35869 whole entry, looked up): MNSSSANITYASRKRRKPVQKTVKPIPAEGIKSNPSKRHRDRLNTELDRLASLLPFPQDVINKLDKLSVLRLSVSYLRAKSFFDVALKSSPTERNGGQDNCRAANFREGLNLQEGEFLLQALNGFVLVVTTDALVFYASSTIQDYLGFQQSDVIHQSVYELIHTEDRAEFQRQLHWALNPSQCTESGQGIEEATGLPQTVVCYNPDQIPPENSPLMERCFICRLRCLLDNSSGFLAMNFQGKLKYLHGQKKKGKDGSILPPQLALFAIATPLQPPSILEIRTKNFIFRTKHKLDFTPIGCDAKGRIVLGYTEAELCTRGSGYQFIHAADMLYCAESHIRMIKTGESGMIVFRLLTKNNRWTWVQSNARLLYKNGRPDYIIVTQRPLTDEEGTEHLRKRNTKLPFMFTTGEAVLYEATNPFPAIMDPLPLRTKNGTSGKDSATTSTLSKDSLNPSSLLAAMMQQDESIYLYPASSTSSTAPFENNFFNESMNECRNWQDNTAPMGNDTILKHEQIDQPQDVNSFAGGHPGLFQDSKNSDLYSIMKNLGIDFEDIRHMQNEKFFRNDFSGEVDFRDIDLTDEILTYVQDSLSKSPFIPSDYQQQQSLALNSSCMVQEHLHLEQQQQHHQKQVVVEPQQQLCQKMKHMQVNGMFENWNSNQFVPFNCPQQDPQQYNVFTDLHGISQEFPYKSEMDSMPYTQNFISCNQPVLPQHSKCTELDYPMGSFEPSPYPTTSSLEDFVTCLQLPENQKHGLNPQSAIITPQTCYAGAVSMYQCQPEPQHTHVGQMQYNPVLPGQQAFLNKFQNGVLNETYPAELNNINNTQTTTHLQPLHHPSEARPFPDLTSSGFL
Take `COc1ccc(C2CC(c3cccs3)=NN2c2ccccc2)cc1` (stereo not drawn): the activation was 3.12%. Consider `CNc1nc(Nc2ccc(C)c(Cl)c2)nc(N)c1[N+](=O)[O-]`, for which the activation was 38.2%. As to `Cn1c(N2CCOCC2)c(C=O)c2ccccc21`, the activation is 1.65%. For the compound `CC(OC(=O)CCCc1c[nH]c2ccccc12)C(=O)Nc1ccc(S(N)(=O)=O)cc1` (stereo not drawn), the activation is 0.81%. In the case of `O=c1c2ccccc2c(-c2ccccc2)nn1-c1ccccn1`, the activation was 0.2%.

In the case of `CC(C)CNc1ncnc2c1cnn2Cc1ccc(Cl)cc1`, the activation is 0%. Consider `COC(=O)c1ccc(NC(=O)c2cc(Cl)ccc2OC)cc1`, for which the activation is 2.68%. The same measure for `Cc1c(C(=O)Nc2cccc(S(=O)(=O)N3CCOCC3)c2)oc2ccccc12`: 67.5% (active); for `CN(CC(=O)Nc1ccc(Cl)cc1)CC(=O)Nc1cccc2ccccc12`: 5.21%; for `CCN(Cc1nc2ccccc2c(=O)[nH]1)Cc1cc(=O)oc2cc(C)c(C)cc12`: 0.64%. The same measure for `O=C(Nc1cccc2cccnc12)c1cccc(Cl)c1`: 59.2% (active). On to `C=CCSc1nnc2c(n1)-c1cccc3cccc-2c13`, for which the activation was 56.7% (active). The same measure for `O=C1c2cccc3cccc(c23)C(=O)N1c1cccc(O)c1`: -1.76%; for `O=C(OCC(=O)N1CCCC1)c1ccc(Cl)nc1`: -1.12%; for `COc1cccc(NC(=S)N(CCc2c(C)[nH]c3ccccc23)Cc2ccco2)c1`: 12%. In the case of `O=C(Nc1cccc(Br)c1)c1ccc2snnc2c1`, the activation is 106% (active). On to `Cn1cc(Cl)c(C(=O)NNC(=S)Nc2cccc(Cl)c2)n1`, for which the activation is 125% (active).

With `COc1ccc(Nc2ncnc3sc(C)cc23)cc1`, the activation is 37%. For the compound `COc1cnc(SCc2ccc(Cl)c(Cl)c2)nc1Cl`, the activation was -1.43%. The same measure for `COc1cc([N+](=O)[O-])ccc1NC(=O)CN1CCCC1`: 4.3%; for `CC(C)CC1NC(=O)c2cc(Cl)ccc2-n2c1nc1ccccc1c2=O` (stereo not drawn): 20.2%; for `CSc1ncccc1C(=O)NCC(c1ccco1)N1CCCCC1` (stereo not drawn): 0.96%. The same measure for `CCc1ccc(CNC(=O)CCc2nc(-c3cccs3)no2)cc1`: 4.73%. Regarding `Brc1ccccc1C1N=C(c2ccccc2)NO1` (stereo not drawn), the activation is 50.1% (active). Take `C[C@@H]1CN([C@H](C)CO)C(=O)c2cc(NC(=O)NC3CCCCC3)ccc2O[C@H]1CN(C)S(C)(=O)=O`: the activation was -0.98%.

As for `O=C(COc1ccccc1F)Nc1nc(-c2ccccn2)cs1`, the activation is 12.4%.

For `COC(=O)c1c(NC(C)=O)sc(C(=O)Nc2ccccc2OC)c1C`, the activation is 47.1% (active). The same measure for `COc1ccc(S(=O)(=O)N2CCOCC2)cc1NC(=O)CSc1ncnc2ccccc12`: 13.1%; for `COc1cc(C#Cc2ccc3cc(CCCO)oc(=O)c3c2)cc(OC)c1`: 1.38%; for `Oc1[nH]c2ccc(Br)cc2c1N=Nc1nn[nH]n1`: 16.2%. Take `COC(C(=O)Nc1ccc(S(=O)(=O)Nc2ccc(C)c(C)c2)cc1)c1ccccc1` (stereo not drawn): the activation was -0.6%.

For the compound `O=C(Nc1ccc(F)cc1)c1cc2c(s1)CCCC2`, the activation was 55.3% (active).

In the case of `O=C(O)CSc1c2c(nc3cc(C(=O)Nc4cccc(C(F)(F)F)c4)ccc13)CCCC2`, the activation was -2.1%.

In the case of `O=C(Nc1ccc(C(=O)N2CCCCC2)cc1)c1cccc([N+](=O)[O-])c1`, the activation was -1.69%. Consider `CCCCOc1ccc(Cl)cc1CSc1nncn1N`, for which the activation is 1.19%.

On to `Cc1ccc(NC(=O)CSc2nnc(CNC(=O)c3ccccc3F)o2)cc1Cl`, for which the activation is 26.2%. With `COc1ccc2nc(Nc3nc4cc5c(cc4s3)OCCO5)sc2c1`, the activation was 53.1% (active).

For the compound `C[C@@H](Nc1nc(-c2ccccc2)nc2c1oc1ccccc12)C(=O)O`, the activation is 16.4%. With `COc1ccccc1-c1nnc(-c2ccc(F)cc2)o1`, the activation is 33.5%. On to `COc1ccc(/C=N\NC(=O)c2sc(N)nc2C)cc1OC`, for which the activation was 77.3% (active). On to `COc1cc(NC(=O)c2ccc3c(c2)OCO3)ccc1NC(=O)c1cccs1`, for which the activation is 12.8%.

`Cc1nonc1NC(=O)c1oc2ccccc2c1C`: the activation was 12.5%. For `COc1cc(OC)cc(-c2sc3ccc(OC)cc3c2-c2ccc3cc[nH]c3c2)c1`, the activation is 13%.

Take `N#CC1(C#N)C(C(=O)C23CC4CC(CC(C4)C2)C3)C12CCOCC2` (stereo not drawn): the activation was -2.81%. For the compound `O=C(N/N=C/c1c[nH]c2ccccc12)c1cc2ccccc2o1`, the activation is 99% (active).

Consider `Nc1ccccc1/C=N\N=C/c1ccccc1N`, for which the activation was 38.4%. Regarding `Cc1ccc(/C=N/NC(=O)Cn2nc(C)c(Br)c2C)o1`, the activation was 2.15%. The same measure for `Nc1ncnc2c1ncn2[C@@H]1O[C@H](CNCc2cccn2-c2nccs2)[C@@H](O)[C@H]1O`: -1.49%. As for `O=[N+]([O-])c1cccc(C2=NCCS2)c1`, the activation is 0.6%.

As for `CC1Cc2ccccc2N1C(=O)CSc1nnc(-c2ccc(S(=O)(=O)N3CCCC3)cc2)n1C` (stereo not drawn), the activation was 1.18%. Consider `CC(=O)NS(=O)(=O)c1ccc(NC(=O)/C=C/c2ccccc2Cl)cc1`, for which the activation is 7.35%. As for `COc1cccc(OC)c1C(=O)Nc1ccc(N2CCCCC2)cc1`, the activation is 79.6% (active). `COc1cccc(/C=C/c2ccc3ccccc3n2)c1OC(C)=O`: the activation was 8.53%. As to `CC(=O)n1cc([C@H]2C=C(C(=O)N3CCOCC3)O[C@@H](OCc3ccc(CO)cc3)C2)c2ccccc21`, the activation is 3.74%. Regarding `CC(C)(C)C1CCC(=NNC(=O)c2ccc(Br)o2)CC1` (stereo not drawn), the activation is 9.69%. In the case of `Cc1nc2c(ncn2-c2ccccc2)c(=O)n1NC(=O)CN1CCCC1`, the activation is 0.17%. Take `COc1ccc(CCNC(=O)C(=O)NCC2CCNCC2)cc1OC`: the activation was -0.68%. The same measure for `Clc1ccc(Cc2nnc(-c3cccs3)o2)cc1`: -4.17%; for `COCCN(CCOC)S(=O)(=O)c1ccc(C(=O)Nc2nc3c(s2)CCc2ccccc2-3)cc1`: 11.6%.

As for `COc1ccc(N(CC(=O)NCc2ccc(F)cc2)C(=O)CCC(=O)Nc2nccs2)cc1`, the activation is 0.66%. As for `Cc1cc(C)c(NC(=O)CN2CCOCCOCCOCCOCC2)c(C)c1`, the activation was 0.35%.

Take `CCCCC(=O)Nc1nc(C)c(-c2csc(Nc3ccc(Cl)cc3)n2)s1`: the activation was 49.2% (active).

As to `O=C(Cn1c(NCCO)nc2ccccc21)c1ccc(Cl)cc1Cl`, the activation is 103% (active).
